Measured values: PubChem BioAssay (Tox21)
Where “and” joins values, the source holds several entries; their conditions need not be identical. Equal entries are not always repeated. Results filed as inconclusive are left out. Calls of active or inactive are those of the source. Calls follow the shape of the dose curve; as a rule, active = well fitted curve in the direction sought with a large enough effect in the repeat runs; inconclusive = weak or mixed curves; inactive = no such curve, though single readings can be large; an effect the other way counts as inactive or inconclusive.

Legend:
[1] = A CellTox Green Cytotoxicity Assay to monitor cytotoxicity in HEK293 cells - 40 hour (AID 1224871); also: nearly all actives have a fitted effect of over 45% in size; also: potency is read from the fitted curve at half-maximal effect
In short: (§1)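 Homogeneous no-lysis format: HEK293 cell suspension mixed with CellTox Green reagent, seeded, incubated 5 h at 37 C/5% CO2, then dosed by pintool with compound in DMSO.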

[2] = qHTS RealTime-Glo MT Cell Viability Assay in HEK293 cells - 16 hour (AID 1224872); also: top concentration of the series differs between compounds; nearly all actives have a fitted effect of over 50% in size
In short: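 Tox21 10K qHTS, HEK293, 600 cells/well, RealTime-Glo reagent co-dispensed with cells; 5 h preincubation, compound by pintool, 37 C, luminescence at 0–40 h.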

[3] = qHTS RealTime-Glo MT Cell Viability Assay in HepG2 cells - 8 hour (AID 1224873); also: nearly all actives have a fitted effect of over 55% in size
In short: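 Real-time viability: cells seeded at 600 per well together with NanoLuc and cell-permeant prosubstrate, compounds added after 5 h incubation. Luminescence tracked at 0, 8, 16, 24, 32 and 40 h of exposure.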

[4] = qHTS RealTime-Glo MT Cell Viability Assay in HEK293 cells - 40 hour (AID 1224874); settings: RealTime-Glo luminescence; max response: stronger effect = lower value; also: nearly all actives have a fitted effect of over 50% in size
In short: (§2)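 Measured as luminescence from the same continuously cultured HEK293 wells at successive time points (0, 8, 16, 24, 32, 40 h) after compound addition. Reagent present from seeding; dosing at 5 h; incubation 37 C.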

[5] = A CellTox Green Cytotoxicity Assay to monitor cytotoxicity in HEK293 cells - 24 hour (AID 1224875); also: nearly all actives have a fitted effect of over 45% in size; also: potency is read from the fitted curve at half-maximal effect; as to activity change: series mostly up to about 77 µM
In short: as §1

[6] = A CellTox Green Cytotoxicity Assay to monitor cytotoxicity in HepG2 cells - 16 hour (AID 1224876); also: nearly all actives have a fitted effect of over 45% in size; also: potency is read from the fitted curve at half-maximal effect
In short: (§3)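 Fluorescent DNA-binding dye, 600 HepG2 cells/well, 5 h preincubation then compound in DMSO; same plates read at 0–40 h, 37 C.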

[7] = qHTS RealTime-Glo MT Cell Viability Assay in HepG2 cells - 32 hour (AID 1224877); also: nearly all actives have a fitted effect of over 55% in size
In short: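 Cells + NanoLuc/prosubstrate dispensed (600 cells/well) → 5 h at 37 C/5% CO2 → compounds in DMSO transferred → 40 h incubation at 37 C, luminescence read at 0, 8, 16, 24, 32, 40 h.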

[8] = A CellTox Green Cytotoxicity Assay to monitor cytotoxicity in HepG2 cells - 40 hour (AID 1224879); also: nearly all actives have a fitted effect of over 40% in size; also: potency is read from the fitted curve at half-maximal effect
In short: as §3

[9] = qHTS RealTime-Glo MT Cell Viability Assay in HEK293 cells - 0 hour (AID 1224880); also: nearly all actives have a fitted effect of over 45% in size; also: potency is read from the fitted curve at half-maximal effect; as to activity change, negative = cytotoxicity: top concentration of the series differs between compounds
In short: as §2

[10] = A CellTox Green Cytotoxicity Assay to monitor cytotoxicity in HepG2 cells - 24 hour (AID 1224878); also: nearly all actives have a fitted effect of over 45% in size
In short: as §3
% is scaled to controls: 0 for no effect and ±100 for the full control effect.

CCCc1cc(C(N)=S)ccn1
inactive: Potency [1] | Potency [2] | Potency [3] | max response [4] 2.82% | Potency [5] | Potency [6] | Potency [7] | Potency [8] | Potency [9]

ClC(Cl)(Br)Br
inactive: Potency [1] | Potency [2] | Potency [3] | max response [4] -1.43% | Potency [5] | Potency [6] | Potency [7] | Potency [8] | Potency [9]

CC(=O)Nc1ccc(S(N)(=O)=O)cc1
inactive: Potency [1] | Potency [2] | Potency [3] | max response [4] 14.7% | Potency [5] | Potency [6] | Potency [7] | Potency [8] | Potency [9]

Cc1cccn2c(=O)c(-c3nnn[nH]3)cnc12
inactive: Potency [1] | activity change, negative = cytotoxicity [2] 2% [at 15.8 µM] | viability change, negative = cytotoxic [3] -11% [at 15.8 µM] | max response [4] 1.37% | activity change [5] 11.9% [at 15.8 µM, stronger effect = higher value] | cytotoxicity increase [6] 6.14% [at 15.8 µM] | activity change, negative = cytotoxic [7] 3.38% [at 15.8 µM] | cytotoxicity increase [8] 1.54% [at 15.8 µM] | activity change, negative = cytotoxicity [9] 7.45% [at 15.8 µM]

CC(=O)OCC(=O)[C@@]1(O)CCC2C3CCC4=CC(=O)CC[C@]4(C)C3[C@@H](O)C[C@@]21C (stereo partly specified)
active: Potency [9] 8.49 µM
inactive: Potency [1] | Potency [2] | Potency [3] | max response [4] -13.4% | Potency [5] | Potency [6] | Potency [7] | Potency [8]

CC(=O)CC(C)C
inactive: Potency [1] | Potency [2] | Potency [3] | max response [4] 14.5% | Potency [5] | Potency [6] | Potency [7] | Potency [10] | Potency [8] | Potency [9]

CC(C)OC(=O)c1ccccc1
inactive: Potency [1] | Potency [2] | Potency [3] | max response [4] 0.492% | Potency [5] | Potency [6] | Potency [7] | Potency [8] | Potency [9]

CCc1cccc2c(CCO)c[nH]c12
inactive: Potency [1] | Potency [2] | Potency [3] | max response [4] 0.292% | Potency [5] | Potency [6] | Potency [7] | Potency [8] | Potency [9]

C[N+](C)(C)CCCCCC[N+](C)(C)C
inactive: Potency [1] | Potency [2] | Potency [3] | max response [4] 3.71% and 1.42% | Potency [5] | Potency [6] | Potency [7] | Potency [10] | Potency [8] | Potency [9]

CCOC(=O)Nc1ccc(NCc2ccc(F)cc2)nc1N
inactive: Potency [1] | Potency [2] | Potency [3] | max response [4] -2.14% | Potency [5] | Potency [6] | Potency [7] | Potency [10] | Potency [8] | Potency [9]

CCCCCCCCCCCCCCCCC
inactive: Potency [1] | Potency [2] | Potency [3] | max response [4] 5.06% | Potency [5] | Potency [6] | Potency [7] | Potency [8] | Potency [9]

COC(C)(C)CCCC(C)CC=O (stereo unspecified)
inactive: Potency [1] | Potency [2] | Potency [3] | max response [4] 3.83% | Potency [5] | Potency [6] | Potency [7] | Potency [8] | Potency [9]

CN(C)CCCSc1ccccc1NC(=O)/C=C/c1ccccc1
inactive: Potency [2] | Potency [3] | max response [4] -11.2% | Potency [7] | Potency [9]
active: Potency [1] 19 µM | Potency [5] 19 µM | Potency [6] 21.3 µM | Potency [8] 19 µM

Cc1sccc1Br
inactive: Potency [1] | Potency [2] | Potency [3] | max response [4] 6.36% | Potency [5] | Potency [6] | Potency [7] | Potency [10] | Potency [8] | Potency [9]

CN1CCC(=C2c3ccccc3CC(=O)c3sccc32)CC1
inactive: Potency [1] | Potency [2] | Potency [3] | max response [4] -28.2% | Potency [5] | Potency [6] | Potency [7] | Potency [8] | Potency [9]

CCO[Si](CCC1CCC2OC2C1)(OCC)OCC (stereo unspecified)
inactive: Potency [1] | Potency [2] | Potency [3] | max response [4] 14.1% | Potency [5] | Potency [6] | Potency [7] | Potency [10] | Potency [8] | Potency [9]

N=c1nc(N2CCCCC2)cc(N)n1O
inactive: Potency [1] | Potency [2] | Potency [3] | max response [4] -2.32% | Potency [5] | Potency [6] | Potency [7] | Potency [8] | Potency [9]

FC(F)OC(Cl)C(F)(F)F (stereo unspecified)
inactive: Potency [1] | Potency [2] | Potency [3] | max response [4] 5.59% | Potency [5] | Potency [6] | Potency [7] | Potency [10] | Potency [8] | Potency [9]

CC1(C)CO[C@@H](CC(=O)O)CN1
inactive: Potency [1] | Potency [2] | Potency [3] | max response [4] 4.58% | Potency [5] | Potency [6] | Potency [7] | Potency [8] | Potency [9]

COCCCOCCCOC
inactive: Potency [1] | Potency [2] | Potency [3] | max response [4] 6.62% | Potency [5] | Potency [6] | Potency [7] | Potency [9]

CC(=O)Nc1c(I)cc(I)c(C(=O)O)c1I
inactive: Potency [1] | Potency [2] | Potency [3] | max response [4] 7.77% | Potency [5] | Potency [6] | Potency [7] | Potency [10] | Potency [8] | Potency [9]

CCCCCCCCCCCC
inactive: Potency [1] | Potency [2] | Potency [3] | max response [4] 0.33% | Potency [5] | Potency [6] | Potency [10] | Potency [8] | Potency [9]

COc1ccccc1OCC(O)CN1CCN(CC(=O)Nc2c(C)cccc2C)CC1 (stereo unspecified)
inactive: Potency [1] | Potency [2] | Potency [3] | max response [4] -12.4% | Potency [5] | Potency [6] | Potency [7] | Potency [10] | Potency [8] | Potency [9]

O=C(O)COc1nn(Cc2ccccc2)c2ccccc12
inactive: Potency [1] | Potency [2] | Potency [3] | max response [4] 3.59% | Potency [5] | Potency [6] | Potency [7] | Potency [10] | Potency [8] | Potency [9]

COCCc1ccc(OCC(O)CNC(C)C)cc1 (stereo unspecified)
inactive: Potency [1] | Potency [2] | Potency [3] | max response [4] 1.31% and -8.11% | Potency [5] | Potency [6] | Potency [7] | Potency [10] | Potency [8] | Potency [9]

Cc1cc2c(cc1S(N)(=O)=O)S(=O)(=O)CCC2
inactive: Potency [1] | Potency [2] | Potency [3] | max response [4] 2.68% | Potency [5] | Potency [6] | Potency [10] | Potency [8] | Potency [9]

CCC(C)C1CCCCC1=O (stereo unspecified)
inactive: Potency [1] | Potency [2] | Potency [3] | max response [4] 7.3% | Potency [5] | Potency [6] | Potency [10] | Potency [8] | Potency [9]

c1cnc(N2CCN(Cc3ccc4c(c3)OCO4)CC2)nc1
inactive: Potency [1] | Potency [2] | Potency [3] | max response [4] -13% | Potency [5] | Potency [6] | Potency [10] | Potency [8] | Potency [9]

CC(=O)OCC(=O)[C@@]1(O)CC[C@H]2[C@@H]3CCC4=CC(=O)CC[C@]4(C)[C@H]3C(=O)C[C@@]21C
inactive: Potency [1] | Potency [2] | Potency [3] | max response [4] -9.91% | Potency [5] | Potency [6] | Potency [10] | Potency [8]
active: Potency [9] 6.01 µM

NS(=O)(=O)c1cc(C(=O)NN2C[C@H]3[C@H]4CCC(C4)[C@H]3C2)ccc1Cl
inactive: Potency [1] | Potency [2] | Potency [3] | max response [4] -21.1% | Potency [6] | Potency [7] | Potency [10] | Potency [8] | Potency [9]

C=C[Si](OC(=C)C)(OC(=C)C)OC(=C)C
inactive: Potency [1] | Potency [2] | Potency [3] | max response [4] 13.4% | Potency [5] | Potency [7] | Potency [8] | Potency [9]

COC(=O)c1cc(C(=O)OC)cc(S(=O)(=O)O)c1
inactive: Potency [1] | Potency [2] | Potency [3] | max response [4] -1.13% | Potency [6] | Potency [7] | Potency [10] | Potency [8] | Potency [9]

CC1(C)C(O)C(C)(C)C1O (stereo unspecified)
inactive: Potency [1] | Potency [2] | Potency [3] | max response [4] 0.527% | Potency [5] | Potency [6] | Potency [10] | Potency [8] | Potency [9]

NS(=O)(=O)c1ccc(C(=O)O)cc1
inactive: Potency [1] | Potency [2] | Potency [3] | max response [4] -0.921% | Potency [5] | Potency [6] | Potency [10] | Potency [8] | Potency [9]

CCCCNC(=O)NCCCC
inactive: Potency [1] | Potency [2] | Potency [3] | max response [4] -3.77% | Potency [5] | Potency [6] | Potency [10] | Potency [8] | Potency [9]

Nc1cc(=O)[nH]c(N)n1
inactive: Potency [1] | Potency [2] | Potency [3] | max response [4] 0.787% | Potency [5] | Potency [6] | Potency [10] | Potency [8] | Potency [9]

CCn1nc(C(=O)O)c(=O)c2cc3c(cc21)OCO3
inactive: Potency [1] | Potency [2] | Potency [3] | max response [4] 4.37% | Potency [6] | Potency [7] | Potency [10] | Potency [8] | Potency [9]

C[C@](N)(Cc1ccc(O)cc1)C(=O)O
inactive: cytotoxicity increase [1] 1.26% [at 6.97 µM] | activity change, negative = cytotoxicity [2] 1.36% [at 6.97 µM] | viability change, negative = cytotoxic [3] 1.11% [at 6.97 µM] | max response [4] 0.763% | activity change [5] 2.77% [at 6.97 µM, stronger effect = higher value] | cytotoxicity increase [6] -1.17% [at 6.97 µM] | cytotoxicity [10] -1.48% [at 6.97 µM] | cytotoxicity increase [8] -2.6% [at 6.97 µM] | activity change, negative = cytotoxicity [9] 0.416% [at 6.97 µM]

N=C(N)c1ccc(OCCCOc2ccc(C(=N)N)cc2)cc1
inactive: Potency [1] | Potency [2] | Potency [3] | max response [4] 1.81% | Potency [5] | Potency [6] | Potency [10] | Potency [8] | Potency [9]

CN(C)CCCNCCCN(C)C
inactive: Potency [1] | Potency [2] | Potency [3] | max response [4] 5.75% | Potency [5] | Potency [6] | Potency [10] | Potency [8] | Potency [9]

CC(C)(C)NCCNC(C)(C)C
inactive: Potency [1] | Potency [2] | Potency [3] | max response [4] -0.754% | Potency [5] | Potency [6] | Potency [8] | Potency [9]
